In PubChem BioAssay AID463195 (Sanford-Burnham Center for Chemical Genomics, 2010):
The campaign covered roughly 330,000 compounds. About 4,600 (1.4%) were called active.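 Rule for the calls: active = inhibition of 40% or more at the single tested concentration; inactive = the rest.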 What follows is part of a selection rich in actives, with near analogues and random picks from the rest.

Experiment: growth inhibitors of isogenic TIM10 control yeast, primary screen, counter-screen for tim10-1 yeast inhibitor project, luminescence, uHTS (AID 463195);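 note: wild-type TIM10 isogenic control strain grown at permissive 25 °C; 0% = DMSO yeast wells and 100% = minimal medium wells without yeast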
Settings: S. cerevisiae TIM10 strain growth, BacTiter-Glo luminescence, 24 h; at 10 µM; active compounds read high

Structure (SMILES) | inhibition
CCOC(=O)c1ccc(N2C(=O)CC(N3CC(C)OC(C)C3)C2=O)cc1 (configuration not stated) | 8.24% (inactive)
COc1ccc(NC(=O)C/C(C)=N/NC(=O)c2cnccn2)cc1Cl | 3.17% (inactive)
O=C(Nc1ccncc1)c1cc2ccccc2o1 | -3.62% (inactive)
C/C(=N\Nc1cccc(C(=O)O)c1)c1ccc2c(c1)Nc1ccccc1S2 | 10.7% (inactive)
CC(C)(C)C1CCC(=NNC(=O)c2cc(-c3ccccc3)n[nH]2)CC1 (configuration not stated) | -10.2% (inactive)
Cc1cccc(OCc2nnc(SCc3nc4cc(C(F)(F)F)ccc4c(=O)[nH]3)o2)c1 | 23% (inactive)
CS/C(=C\[N+](=O)[O-])Nc1ccc(C)cc1 | 30% (inactive)
CCCCCC(=O)Nc1ccc(-c2cn3cccnc3n2)cc1 | 33.6% (inactive)
CCOC(=O)c1c(NC(=O)c2ccc(S(=O)(=O)N(C)CC3CCCO3)cc2)sc2c1CC(C)(C)NC2(C)C (configuration not stated) | -10.5% (inactive)
COc1ccc(S(=O)(=O)N(C)C[C@H]2Oc3c(NC(=O)Nc4ccc5c(c4)OCO5)cccc3C(=O)N([C@H](C)CO)C[C@@H]2C)cc1 | 1.19% (inactive)
COc1cc2cc(CN(CCN3CCCC3)C(=O)Nc3ccccc3Cl)c(=O)[nH]c2cc1OC | 1.82% (inactive)
Cn1c(=O)c2c(nc(NCCNC(=O)c3ccco3)n2Cc2ccccc2F)n(C)c1=O | -1.93% (inactive)
Cc1cc(N2CCCC2)ccc1NC(=O)COc1ccc(Cl)cc1 | 4.1% (inactive)
O=[N+]([O-])c1ccc2c(c1)Nc1nc3ccccc3nc1N2 | 79.8% (active)
O=C(NCc1ccc2c(c1)OCO2)c1c(O)nc2sccn2c1=O | 45% (active)
O=c1c(/C=N/O)coc2ccc(Cl)cc12 | -3.79% (inactive)
CC(C)CC(=O)NC(=S)Nc1ccc(F)cc1F | 41.9% (active)
O=C(O)CSc1ccc(S(=O)(=O)N2CCCC2)cn1 | 8.26% (inactive)
CCn1c(=O)c(C(=O)NCc2ccc3c(c2)OCO3)c(O)c2ccccc21 | -11.9% (inactive)
N/C(=N\OC(=O)Nc1ccc(Cl)c(Cl)c1)c1ncc(C(F)(F)F)cc1Cl | 71.5% (active)
NS(=O)(=O)c1ccc(CCNC(=O)CCCn2c(SCC(=O)N3CCCC3)nc3ccsc3c2=O)cc1 | -3.82% (inactive)
O=C(CSc1nc(O)c(Cc2ccccc2)c(=O)[nH]1)Nc1nc2c(s1)CCCC2 | -0.307% (inactive)
O=c1c2ccccc2nnn1CSc1nc2sc3c(c2c(=O)n1CC1CCCO1)CCC3 (configuration not stated) | 25.8% (inactive)

Structure (SMILES) | inhibition
CCN(C[C@H]1N[C@@](CC)(C(=O)OC)[C@H]2C(=O)N(Cc3ccccc3)C(=O)[C@@H]12)S(=O)(=O)c1ccc(C(F)(F)F)cc1 | 12.3% (inactive)
COc1ccccc1CNC(=O)COc1ccc(C)nc1[N+](=O)[O-] | 9.85% (inactive)
CCCc1[nH]nc2c1C(c1ccc(OC)c(Cn3nc(C)c(Br)c3C)c1)C(C#N)=C(N)O2 (configuration not stated) | 3.67% (inactive)
COc1ccccc1C(=O)COC(=O)CSCC(=O)Nc1cc(C)on1 | 11.1% (inactive)
O=c1nc2s/c(=C\c3ccco3)c(=O)n2nc1Cc1ccccc1 | 63.3% (active)
Cc1ccc(NC(=O)CN(C)C(=O)Cn2nnc(-c3ccccc3)n2)cc1 | 0.534% (inactive)
COc1ccc(C(=O)COC(=O)c2ccc3ccccc3n2)cc1 | 37.3% (inactive)
O=C(COc1ccccc1)Nc1nonc1NC(=O)COc1ccccc1 | 7.03% (inactive)
COc1ccc(/C(N)=N/OC(=O)Cc2ccccc2)cc1 | 21.6% (inactive)
C=CCO/N=C(\C)c1c(O)c(C)c(-c2ccccc2)n(-c2ccccc2)c1=O | 30.7% (inactive)
N#Cc1cccc(Nc2c3c(nc4ccccc24)CCCC3)c1 | 22.5% (inactive)
Cc1ccc(-c2nn(C(C)(C)C)c3ncnc(N)c23)cc1 | 46.3% (active)
CCOC(=O)c1[nH]c2c(c1-c1ccccc1)C(=O)CC(c1ccc(Cl)cc1)C2 (configuration not stated) | 3.98% (inactive)
CC(=O)c1ccc(Oc2cc(C)nc(-n3nc(C)cc3C)n2)cc1 | 17.9% (inactive)
Cc1onc(-c2ccccc2Cl)c1C(=O)OCC(=O)c1ccccc1 | 23.4% (inactive)
C[C@]12CC[C@H](O)CC1=CCC1C2CC[C@@]2(C)C1CC[C@@H]2NC(=O)CCC(=O)O (some centres not stated) | -2.58% (inactive)
Cc1csc(CN(C)C(=O)CC2C(=O)NCCN2CC(C)(C)C)n1 (configuration not stated) | -12.9% (inactive)
O=C1c2ccccc2C(=O)c2c1cccc2N1CCN(C/C=C/c2ccccc2)CC1 | 38.5% (inactive)
CC1CN(C(=S)Nc2ccc(S(N)(=O)=O)cc2)CC(C)O1 (configuration not stated) | 2.19% (inactive)
Cc1ccc(NC(=O)c2cc(-c3ccccc3O)n[nH]2)cc1C | 0.905% (inactive)
Cc1cccc(NC(=O)c2ccc([N+](=O)[O-])o2)c1 | 60.3% (active)
N#C/C(=C\c1ccccc1C(F)(F)F)C(=O)Nc1ccccc1F | 47.5% (active)
CCCOCC(O)CC(CC)C(=O)NNC(=S)Nc1ccccc1 (configuration not stated) | 7.95% (inactive)

Structure (SMILES) | inhibition
COc1ccc(CN2CCNC(=O)C2CC(=O)N(C)Cc2ccccn2)cc1OC (configuration not stated) | 10.2% (inactive)
CC(=O)N1C(C)c2ccccc2C(C)(C)CC12CCCCC2 (configuration not stated) | 41.9% (active)
O=C(Nc1ccc2oc(-c3ccccc3F)nc2c1)c1ccco1 | 67.2% (active)
O=C(O)Cc1csc(NC(=O)CSc2nnnn2-c2ccc(O)cc2)n1 | -3.77% (inactive)
CCOC(=O)CNC(=O)CSc1ccc2nnc(-c3cccnc3)n2n1 | -17.7% (inactive)
COc1ccc(CCNC(=O)c2cnc(Cl)c(Cl)c2)cc1 | -23.1% (inactive)
N#Cc1cccc(CN2CCC(=O)N([C@H](CO)c3ccccc3)CC2)c1 | 12.1% (inactive)
C[C@@H]1CC[C@@]2(OC1)O[C@H]1C[C@H]3[C@@H]4CC=C5C[C@@H](O)[C@H](O)C[C@]5(C)C4CC[C@]3(C)[C@H]1[C@@H]2C (some centres not stated) | -10.1% (inactive)
Cc1ccc(NC(=S)N/N=C2/CCCc3c(C)cc(C)cc32)cc1 | -3.6% (inactive)
CN(C)CCc1c[nH]c2ccc(Cn3cncn3)cc12 | 5.24% (inactive)
COc1ccc(NC(=O)C2COc3ccccc3O2)cc1 (configuration not stated) | -1.21% (inactive)
CCCCN(CC)CCCNC(=O)c1ccc(CSc2nc3ccncc3[nH]2)cc1 | -7.87% (inactive)
CC(C)(C)C(=O)c1cnc(Nc2ccccc2)s1 | 45.4% (active)
CCN(CC)P(=O)(Nc1ccc(SC(F)F)cc1)c1ccc(N(C)C)cc1NC(=O)c1ccco1 (configuration not stated) | 19% (inactive)
COc1cccc(CNC(C)C(=O)Nc2ccc(S(=O)(=O)N3CCCC3)cc2)c1 (configuration not stated) | 18.4% (inactive)
Cn1c(=O)cc(OCCCC(=O)N2CCN(c3ccccn3)CC2)c2ccccc21 | 13.5% (inactive)
O=C(Nc1ccccc1)c1ccc(NC(=O)c2cccs2)cc1 | -10.3% (inactive)
CCC1CCc2c(sc(NC(C)=O)c2C#N)C1 (configuration not stated) | 7.23% (inactive)
Cc1noc(C)c1S(=O)(=O)Nc1ccc(C(=O)N2CCN(c3ccc(F)cc3)CC2)cc1 | 3.71% (inactive)
C[C@H](NC(=O)c1[nH]cnc1C(=O)Nc1nccs1)c1ccccc1 | 6.5% (inactive)
COC(=O)c1ccc(S(=O)(=O)N2CCc3ccccc3C2)cc1 | -8.05% (inactive)
COc1ccc(C(CNC(=O)COc2ccc([N+](=O)[O-])cc2)N2CCCCC2)cc1 (configuration not stated) | 8.46% (inactive)
Cn1c(SCc2ccc(F)cc2)nnc1-c1ccncc1 | -15.7% (inactive)

Structure (SMILES) | inhibition
O=C(NCc1ccc(Cl)cc1)NCc1ccc(Cl)cc1 | -12.6% (inactive)
O=[N+]([O-])c1cccc(Nc2c3ccccc3nc3ccccc23)c1 | 42.1% (active)
COc1ccc(S(=O)(=O)NC(C)c2ccccc2)cc1C(=O)N1CCCCC1 (configuration not stated) | 13.1% (inactive)
CCCc1[nH]nc2c1C(c1ccc(Br)s1)C(C#N)=C(N)O2 (configuration not stated) | 66.7% (active)
O=C(ON=C1CCN(S(=O)(=O)c2ccccc2)CC1)c1ccc(Cl)cc1 | 48% (active)
O=C(Nc1cccnc1Cl)c1cc(-c2ccccc2O)on1 | 3.29% (inactive)
COc1ccc(-c2nnc(SCC(=O)NC3CCCCC3)o2)cc1OC | 3.73% (inactive)
Nc1ccc(-c2nnc(-c3ccccc3)o2)cc1 | 8.79% (inactive)
C/C(N)=C(/C#N)C(=O)COC(=O)c1cc(-c2ccc(C)cc2)nc2ccccc12 | 23.8% (inactive)
CN(C(=O)CN(CCO)CC(=O)N(C)C(C)(C)Cc1ccccc1)C(C)(C)Cc1ccccc1 | 15.9% (inactive)
CCSc1ncnc2c(C#N)c3n(c12)CCCCC3 | -29.8% (inactive)
Cc1no[n+]([O-])c1COc1ccccc1/C=C1\NC(=S)NC1=O | -3.3% (inactive)
Cc1cccc(OCC(=O)Nc2ccc(NC(=O)c3ccco3)c(C)c2)c1 | -8.94% (inactive)
Cc1[nH]c2ccccc2c1C(=O)COC(=O)c1c(-c2ccccc2)noc1C | 48.3% (active)
NC(=O)C(Cc1ccccc1)NC(=O)C12CC3CC(CC(C3)C1)C2 (configuration not stated) | 16.3% (inactive)
CC[C@]12c3[nH]c4cc(CCC(=O)N(C)C)ccc4c3CCN1C(=O)[C@@H](CC(=O)NCc1ccco1)C[C@@H]2C(=O)N1CCN(C(=O)c2ccco2)CC1 | 12.2% (inactive)
COC(=O)CNc1nc(Cl)nc(N2CCC(C)CC2)n1 | -3.85% (inactive)
COc1ccc(Cn2c(-c3ccc(Cl)cc3)c[n+]3ccccc23)cc1 | 45.6% (active)
Cc1ccc(-c2noc(CSc3nnc(-c4cccs4)n3C)n2)cc1 | 12.3% (inactive)
CCC(C)NC(=O)c1nn(C)c(=O)c2ccccc12 (configuration not stated) | 1.61% (inactive)
CCc1ccc(C(CNc2nc(C(F)(F)F)nc3ccccc23)N(C)C)cc1 (configuration not stated) | 9.55% (inactive)
O=C(NCCc1ccco1)c1nn(Cc2ccccc2)c(=O)c2ccccc12 | 2.63% (inactive)
CN(C(=O)c1ccccn1)c1nnc(-c2ccccn2)s1 | 1.41% (inactive)
